We go through 13 sequences from article PMC5700166.

What all share (test): protein-binding microarray (PBM); PBM: ~300 nM protein, 6 mM HEPES pH 7.8, 80 mM KCl, 0.5 mM EDTA, 0.5 mM EGTA, 6% glycerol, 35 ng/ul poly-dIdC, 1% milk, 1 h, room temperature; Ap Aiptasia and Nv Nematostella (sea anemones) / Co Capsaspora / Aq Amphimedon (sponge) / Dm Drosophila / Hu human; RHD is the Rel homology domain; high values mean tight binding
What all share (details): dsDNA, one strand shown

Assay [1] concerns the target T1, GST-Ap-NF-kB RHD (Exaiptasia pallida (Aiptasia), UniProt A0A913YAJ5 2-422).
T1 sequence: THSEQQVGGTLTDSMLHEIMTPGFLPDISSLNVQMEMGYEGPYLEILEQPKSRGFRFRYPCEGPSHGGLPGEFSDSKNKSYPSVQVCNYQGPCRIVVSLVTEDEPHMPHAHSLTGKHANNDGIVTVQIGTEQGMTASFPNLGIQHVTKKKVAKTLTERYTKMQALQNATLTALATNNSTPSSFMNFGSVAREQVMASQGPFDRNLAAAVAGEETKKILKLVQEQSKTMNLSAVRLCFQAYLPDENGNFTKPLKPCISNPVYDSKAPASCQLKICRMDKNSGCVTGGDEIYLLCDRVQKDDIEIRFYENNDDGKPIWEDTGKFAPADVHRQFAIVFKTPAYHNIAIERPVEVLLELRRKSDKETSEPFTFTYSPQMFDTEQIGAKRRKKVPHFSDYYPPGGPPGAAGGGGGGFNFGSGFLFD

For assay [2], the target named is T2, GST-Nv-NF-kB (Cys allele) (Nematostella vectensis, UniProt E5G601 2-411).
T2 sequence: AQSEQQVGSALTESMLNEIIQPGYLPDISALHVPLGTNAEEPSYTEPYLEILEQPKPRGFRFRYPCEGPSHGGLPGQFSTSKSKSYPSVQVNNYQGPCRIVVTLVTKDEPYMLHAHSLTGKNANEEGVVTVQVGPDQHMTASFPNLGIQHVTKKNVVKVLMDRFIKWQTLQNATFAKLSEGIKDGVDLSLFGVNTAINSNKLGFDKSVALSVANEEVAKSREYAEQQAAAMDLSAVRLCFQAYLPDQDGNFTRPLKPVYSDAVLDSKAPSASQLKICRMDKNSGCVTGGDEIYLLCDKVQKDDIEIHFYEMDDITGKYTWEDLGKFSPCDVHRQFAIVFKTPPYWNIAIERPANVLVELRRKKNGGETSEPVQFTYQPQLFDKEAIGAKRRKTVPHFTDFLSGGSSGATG

Assay [3] addresses T3, GST-Co-NF-kB (Capsaspora owczarzaki, UniProt F1ARL5 200-546).
T3 sequence: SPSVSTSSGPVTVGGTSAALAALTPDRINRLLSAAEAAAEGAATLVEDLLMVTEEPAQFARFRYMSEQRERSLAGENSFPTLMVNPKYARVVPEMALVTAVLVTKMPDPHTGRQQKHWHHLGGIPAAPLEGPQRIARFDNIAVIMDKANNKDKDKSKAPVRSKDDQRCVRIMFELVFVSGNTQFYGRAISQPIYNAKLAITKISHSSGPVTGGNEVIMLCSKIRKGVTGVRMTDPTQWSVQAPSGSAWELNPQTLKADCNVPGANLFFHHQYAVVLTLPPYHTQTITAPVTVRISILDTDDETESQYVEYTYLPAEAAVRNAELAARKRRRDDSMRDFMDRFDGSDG

The target of assay [4] is T4, GST-Dm-Relish (Drosophila melanogaster, UniProt Q94527 99-473).
T4 sequence: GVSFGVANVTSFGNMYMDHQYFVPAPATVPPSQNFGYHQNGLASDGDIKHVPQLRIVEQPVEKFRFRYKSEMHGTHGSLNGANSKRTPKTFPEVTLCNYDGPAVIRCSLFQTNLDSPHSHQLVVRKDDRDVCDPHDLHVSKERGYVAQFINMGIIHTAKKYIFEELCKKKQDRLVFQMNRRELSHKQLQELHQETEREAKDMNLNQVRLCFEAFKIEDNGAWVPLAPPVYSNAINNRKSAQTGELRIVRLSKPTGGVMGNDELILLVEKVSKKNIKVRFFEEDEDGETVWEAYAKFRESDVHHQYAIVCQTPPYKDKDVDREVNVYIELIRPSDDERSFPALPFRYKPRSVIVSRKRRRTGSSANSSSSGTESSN

The target of assay [5] is T5, GST-Aq-NF-kB (Amphimedon queenslandica, UniProt A9Y5G7 2-389).
T5 sequence: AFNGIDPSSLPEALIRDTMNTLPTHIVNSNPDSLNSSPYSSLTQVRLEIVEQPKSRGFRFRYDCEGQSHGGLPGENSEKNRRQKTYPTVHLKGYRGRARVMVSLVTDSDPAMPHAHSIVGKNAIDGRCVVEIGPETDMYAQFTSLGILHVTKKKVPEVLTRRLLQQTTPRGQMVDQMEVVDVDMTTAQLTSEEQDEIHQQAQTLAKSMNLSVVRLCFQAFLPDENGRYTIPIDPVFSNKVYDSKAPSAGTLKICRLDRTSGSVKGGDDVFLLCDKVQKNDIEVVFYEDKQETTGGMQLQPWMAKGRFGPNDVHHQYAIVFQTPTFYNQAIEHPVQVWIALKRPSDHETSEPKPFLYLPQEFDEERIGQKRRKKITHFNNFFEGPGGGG

Regarding “CCGATTAACATCACCACTTTCCCTGATGTTAATCGGGTCTTGATTCGCTTGACGCTGCTG”, the binding signal came to 3.21 z-score in assay [1]; 4.07 z-score in assay [2]; 3.94 z-score in assay [3]; 1.32 z-score in assay [4]; 3.11 z-score in assay [5].
Consider “CCGATTAACATCAGGGAAAGTAATGATGTTAATCGGGTCTTGATTCGCTTGACGCTGCTG”, for which the binding signal came to 3.01 z-score in assay [1]; 4.93 z-score in assay [2]; 3.38 z-score in assay [3]; 2.08 z-score in assay [4]; 4.25 z-score in assay [5].
Taken in the same sequence, the figures for “CCGATTAACATCAGAAGATTCCCTGATGTTAATCGGGTCTTGATTCGCTTGACGCTGCTG” were 3.38 z-score, 4.85 z-score, 3.43 z-score, 3.48 z-score and 5.19 z-score.
Taken in the same sequence, the figures for “CCGATTAACATCAGGGGTTTTGATGATGTTAATCGGGTCTTGATTCGCTTGACGCTGCTG” were 3.81 z-score, 3.46 z-score, 1.34 z-score, 5.6 z-score and 3.25 z-score.
The like results for “CCGATTAACATCACGTTATTCCCTGATGTTAATCGGGTCTTGATTCGCTTGACGCTGCTG” were, in that order, 2.79 z-score, 2.96 z-score, 2.74 z-score, 4.77 z-score and 2.9 z-score.
Consider “CCGATTAACATCACGGGAATGCCTGATGTTAATCGGGTCTTGATTCGCTTGACGCTGCTG”, for which the binding signal in assay [1] was determined as 1.93 z-score; in assay [2], 2.46 z-score; in assay [3], 1.56 z-score; in assay [4] it was 3.11 z-score; in assay [5], 3.8 z-score.
For “CCGATTAACATCAGGGGGTTAACTGATGTTAATCGGGTCTTGATTCGCTTGACGCTGCTG”, the binding signal in assay [1] came to 5.36 z-score; in assay [2] it was 3.73 z-score; in assay [3], 2.64 z-score; in assay [4], 8.09 z-score; in assay [5], 5.06 z-score.
With “CCGATTAACATCACAAACGGGGCTGATGTTAATCGGGTCTTGATTCGCTTGACGCTGCTG”, the binding signal in assay [1] is 1.5 z-score; in assay [2] it was 2.75 z-score; in assay [3], 1.3 z-score; in assay [4], 1.33 z-score; in assay [5], 3.49 z-score.
On to “CCGATTAACATCAAAAACACCCCTGATGTTAATCGGGTCTTGATTCGCTTGACGCTGCTG”, for which the binding signal is 4.85 z-score in assay [1]; 3.9 z-score in assay [2]; 3.98 z-score in assay [3]; 5.77 z-score in assay [4]; 4.95 z-score in assay [5].
Regarding “CCGATTAACATCACTACTTTCCCTGATGTTAATCGGGTCTTGATTCGCTTGACGCTGCTG”, the binding signal in assay [1] was 3.07 z-score; in assay [2] it was 3.89 z-score; in assay [3] it was 3.41 z-score; in assay [4] it was 1.63 z-score; in assay [5], 3.68 z-score.
Taken in the same sequence, the figures for “CCGATTAACATCAGGCTATCCCCTGATGTTAATCGGGTCTTGATTCGCTTGACGCTGCTG” were 4.44 z-score, 3.67 z-score, 2.18 z-score, 3.3 z-score and 4.81 z-score.
Taken in the same sequence, the figures for “CCGATTAACATCAGGAAATCCCATGATGTTAATCGGGTCTTGATTCGCTTGACGCTGCTG” were 4.15 z-score, 3.68 z-score, 1.17 z-score, 8.1 z-score and 5.09 z-score.
The like results for “CCGATTAACATCACGTTCCCCCCTGATGTTAATCGGGTCTTGATTCGCTTGACGCTGCTG” were, in that order, 6.32 z-score, 5.07 z-score, 9.5 z-score, 4.11 z-score and 4.43 z-score.
